High-throughput results as filed in PubChem BioAssay.
The sample as a whole holds a higher share of hits than the screen did.
Shiga toxin inh = blocks Shiga toxin action in Vero cells; Vero cells, Shiga toxin protein synthesis inhibition reporter; inhibition, % at 38.7 µM; hit rate 9.2% among 290,000; in the data active = inhibition mostly above about 28%, no sharp cut-off; inactive = mostly below about 43%; note: 0% is about no effect
CHX counter = counter-screen hit for Shiga toxin inhibitors, cycloheximide; hit rate 12% among 300,000; cell reporter, cycloheximide protein synthesis inhibition counterscreen; max response, %; in the data active = max response mostly above about 13%, no sharp cut-off; inactive = mostly below about 14%; note: read at 38.3 µM for the half of the compounds with a filed dose; 0% is about no effect
Marburg entry inh = blocks Marburg virus binding to or entry into cells; Marburg virus pseudotyped entry inhibition, cell reporter; Potency, µM (highest dose often 37.8 µM), for inactives: at the highest dose activity change, negative = inhibition, actives largely listed as inhibitors; hit rate 1.8% among 300,000; calls by dose curve; tested in HEK293 cells; note: potency is the fitted concentration of half-maximal effect; % is set by controls: 0 for no effect and ±100 for the full control effect
AMA1 RON2 block = AMA1-RON2 (P. falciparum) interaction inhibition. AlphaScreen AMA1-biotinylated RON2 peptide binding. hit rate 0.2% among 360,000. Potency, µM (series often up to 58.2 µM), inactives show at the top dose activity change, negative = inhibition, usual class: inhibitors; active = well fitted inhibition curve with a large enough effect; inconclusive = small, poorly fitted or top-dose-only effect; inactive = no such curve, though single readings can be large or run the other way;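 note: potency is the fitted concentration of half-maximal effect; 0% = vehicle wells and -100% = peptide control; nearly all actives have a fitted effect of over 45% in size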
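AMA1 (3D7) with his tag at 25 nM final met compounds first, then biotinylated RON2 peptide at 25 nM; detection used donor plus acceptor beads, 10 µg/mL apiece, read by AlphaScreen after 30 min at room temperature.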
LASV entry inh = Lassa virus entry inhibition | Lassa virus pseudotype entry inhibition, cell reporter | Potency, µM (top dose mostly 37.9 µM), for inactives: top-dose activity change, negative = inhibition, usual class: inhibitors | hit rate 1.2% among 300,000 | AID 540256; calls by dose curve; tested in HEK293 cells; note: potency is the fitted concentration of half-maximal effect; % is set by controls: 0 for no effect and ±100 for the full control effect; nearly all actives have a fitted effect of over 50% in size
The depositor's hits bear a star; ? = inconclusive; · = no result shown; + = active, no number; [ ] = another dose, or the depositor's remark.

SMILES	Shiga toxin inh	CHX counter	Marburg entry inh	AMA1 RON2 block	LASV entry inh
O=C(O)CC(NS(=O)(=O)c1ccc(Br)s1)c1ccccc1 (stereo unspecified)	·	·	·	·	-1%[46.1 µM]
CC/C(C)=N\Nc1nc(-c2cc3cc(OC)ccc3oc2=O)cs1	73*	34*	?	57%	-25%[46.1 µM]
O=C(CSc1nnnn1Cc1ccccc1)Nc1ccc2c(c1)OCO2	33*	13*	-6%	7%	-15%
Cc1ccc2occ(-c3cc(-c4ccc(F)cc4)nc4c3COc3ccc(F)cc3-4)c(=O)c2c1	·	·	?	·	0%[46.1 µM]
O=C(NCc1ccccn1)C(=O)N/N=C/c1ccc2c(c1)OCO2	50*	16	·	90%	·
CCC(=O)Oc1ccc(-c2nc(-c3cccnc3)no2)cc1	32*	22*	?	-8%	?
c1ccc(-c2noc(C34CC5CC(CC(C5)C3)C4)n2)cc1	19	14*	-1%	16%	10%
COc1ccc(NC(=S)N(CCc2c(C)[nH]c3ccccc23)Cc2ccco2)cc1	-14	-4	13µM*	12%	?
COc1ccc(/C=N/NC(=O)c2nnn(-c3nonc3N)c2C)cc1OC	·	·	·	-7%	·
COc1cc(NC(=O)CN(C)S(=O)(=O)c2ccc3[nH]c4c(c3c2)CCCC4)cc(OC)c1OC	·	·	·	·	-17%[46.1 µM]
Cc1nc2cc(-c3ccc(Cl)cc3)nn2c(C)c1CCC(=O)NCc1ccco1	15	12	7%	0%	·
O=C1NC[C@H](c2ccccc2)N1	·	·	-13%[14.2 µM]	·	·
CC(Sc1nnnn1C)C(=O)Nc1ccc2c(c1)OCCO2 (stereo unspecified)	115*	29*	1%[46.1 µM]	5%	?
O=C(COc1ccc(Br)cc1CNC1CCCCC1)NCCc1ccccc1	19	-4	11µM*	-3%	?
CCN1CCC[C@H]1CNC(=O)c1c(O)c(Cl)cc(Cl)c1OC	-5	7	-12%	-9%	0%
COc1ccc(NC(=S)N2CCC(c3nc4ccccc4o3)CC2)c(OC)c1	19	-1	?	-8%	-9%[46.1 µM]
CCc1ccc(NC(=O)CSc2cn(CC(=O)N3CCOCC3)c3ccccc23)cc1	·	·	·	·	-1%[46.1 µM]
CCOC(=O)c1ccc(NC(=O)C2C3CCC(C3)C2C(=O)O)cc1 (stereo unspecified)	28	20	?	0%	7%
O=C(NN1C(=O)C2C3C=CC(C4CC34)C2C1=O)c1cccc(Cl)c1 (stereo unspecified)	132*	48*	16%	-10%	15%
O=C(CN1CCCCCC1)Nc1ccc([N+](=O)[O-])cc1Br	27	-1	3%[46.1 µM]	8%	-8%[46.1 µM]
COc1cccc(-c2nnc(NC(=O)c3cccs3)s2)c1	14	12	?	-3%	1%
CN(C)c1ccc(NC(=O)N2CCOCC2)cc1	72*	39*	13%	-6%	-6%
CN(C)c1nc(NCc2ccccc2)nc(SCC(=O)Nc2ccc(Cl)c(Cl)c2)n1	-4	0	12µM*	-4%	-21%
CCCCC(CC)CNC(=O)c1ccc(Cn2c(=O)[nH]c3cc(OC)c(OC)cc3c2=O)cc1 (stereo unspecified)	·	·	15%[46.1 µM]	·	?
Fc1ccccc1NC(=S)N1CCC(c2ccccc2)C1 (stereo unspecified)	164*	62*	2%[46.1 µM]	9%	?
SMILES	Shiga toxin inh	CHX counter	Marburg entry inh	AMA1 RON2 block	LASV entry inh
CC(=O)Nc1ccc(S(=O)(=O)NCCC(=O)OCc2nnc(-c3ccccc3)o2)cc1	·	·	28%	-1%	?
Cc1nnc(N2C(=O)C(O)=C(C(=O)c3ccco3)C2c2cccc3ccccc23)s1 (stereo unspecified)	37*	1	-3%[46.1 µM]	8%	10%[46.1 µM]
Cc1ccc(C)c(NC(=O)c2cnn3ccccc23)c1	66	14*	·	-4%	·
COc1ccc(-c2ncncc2-c2ccc(OC)c(OC)c2)c(O)c1	6	18	?	11%	?
CCOC(=O)C1=CCN(Cc2ccccc2)CC1	-13	2	0%[46.1 µM]	-1%	-1%[46.1 µM]
C=CCn1c(NCc2ccc3c(c2)OCO3)nc2ccccc21	+	33*	21%	-2%	15%
Cc1ccc(NC(=O)Cn2ccc(=O)[nH]c2=O)cc1	41	30*	18%[46.1 µM]	20%	0%
Cc1ccc(NC(=S)NCCC(c2ccccc2)c2ccccc2)c(C)c1	-2	10	?	42%	?
COc1ccc(C(=O)Nc2ccnn2C2CCN(Cc3cccnc3)CC2)cc1	-6	-1	·	-7%	·
